JMJD2A Tudor inh – JMJD2A Tudor domain (human) inhibition; Potency, µM (top dose mostly 114 µM), without a hit: top-dose activity change, negative = inhibition, actives largely listed as inhibitors; AlphaScreen JMJD2A-Tudor / H3K4me3 peptide binding; 390,000 compounds, 4.4% hits; AID 504339; also: % is scaled to controls: 0 for no effect and ±100 for the full control effect; nearly all actives have a fitted effect of over 50% in size
L3MBTL1 block – L3MBTL1 (human) inhibition; AlphaScreen L3MBTL1–H3K9me1 peptide binding; Potency, µM (highest dose often 57.1 µM), for the others: top-dose activity, negative = inhibition, actives largely listed as inhibitors; 230,000 compounds, 0.66% hits; also: % is scaled to controls: 0 for no effect and ±100 for the full control effect; nearly all actives have a fitted effect of over 60% in size
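AlphaScreen assay: L3MBTL1 (50 nM final) was preincubated 30 min at room temperature with biotinylated H3(1-15)K9me1 peptide (75 nM final), then 30 min with library compounds; streptavidin donor and nickel chelate acceptor beads (10 ug/mL final) added, 30 min dark.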
HP1b chromo inh – inhibitors of HP1-beta chromodomain binding to methylated histone tails | P83916 | AlphaScreen HP1-beta / biotin-H3K9me3 peptide binding | Potency, µM (top dose mostly 114 µM), inactives show at the top dose activity change, negative = inhibition, usual class: inhibitors | 390,000 compounds, 0.56% hits | AID 540317; also: nearly all actives have a fitted effect of over 70% in size
Target sequence (P83916 whole entry, looked up): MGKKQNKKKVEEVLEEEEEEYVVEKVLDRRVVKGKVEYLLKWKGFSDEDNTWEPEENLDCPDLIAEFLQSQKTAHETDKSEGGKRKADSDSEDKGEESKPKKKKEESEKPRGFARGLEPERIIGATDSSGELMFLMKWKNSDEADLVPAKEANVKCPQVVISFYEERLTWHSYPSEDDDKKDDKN
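HP1-beta protein (50 nM final) preincubated 30 min at room temperature with biotinylated H3(1-18)K9me3 peptide (50 nM) in PBS pH 7.4, 0.01% Tween-20, then compound added for 30 min. AlphaScreen streptavidin donor/nickel chelate acceptor beads (10 ug/mL final), 30 min dark, luminescence read.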
BAZ2B block – blocks human BAZ2B | Q9UIF8 | AlphaScreen BAZ2B-H3K14Ac peptide displacement | Potency, µM (top dose mostly 114 µM), without a hit: top-dose activity change, negative = inhibition, actives largely listed as inhibitors | 360,000 compounds, 4.4% hits; also: % is scaled to controls: 0 for no effect and ±100 for the full control effect; nearly all actives have a fitted effect of over 60% in size
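In this displacement format the biotinylated H3(5-23) peptide acetylated at Lys14 serves as ligand at 50 nM, with BAZ2B at 50 nM in PBS pH 7.4 containing 0.01% Tween-20. Donor and acceptor beads are 10 ug/mL final.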
PLK1 PBD block – PLK1 (human) polo-box domain binding inhibition. P53350. Plk1 PBD binding of FITC phosphopeptide, fluorescence polarization. Potency, µM, inactives show max response, negative = inhibition, actives largely listed as inhibitors. 360,000 compounds, 2.8% hits. AID 720504; also: series mostly up to about 57 µM; % is scaled to controls: 0 for no effect and ±100 for the full control effect; nearly all actives have a fitted effect of over 65% in size
VDR inh – inhibitors of human vitamin D receptor; P11473; VDR-SRC2-3 peptide fluorescence polarization, 2 h; Potency, µM, for the others: max response, negative = inhibition, hits mostly inhibitors; 400,000 compounds, 0.93% hits; also: % is scaled to controls: 0 for no effect and ±100 for the full control effect
Target sequence (P11473 whole entry, looked up): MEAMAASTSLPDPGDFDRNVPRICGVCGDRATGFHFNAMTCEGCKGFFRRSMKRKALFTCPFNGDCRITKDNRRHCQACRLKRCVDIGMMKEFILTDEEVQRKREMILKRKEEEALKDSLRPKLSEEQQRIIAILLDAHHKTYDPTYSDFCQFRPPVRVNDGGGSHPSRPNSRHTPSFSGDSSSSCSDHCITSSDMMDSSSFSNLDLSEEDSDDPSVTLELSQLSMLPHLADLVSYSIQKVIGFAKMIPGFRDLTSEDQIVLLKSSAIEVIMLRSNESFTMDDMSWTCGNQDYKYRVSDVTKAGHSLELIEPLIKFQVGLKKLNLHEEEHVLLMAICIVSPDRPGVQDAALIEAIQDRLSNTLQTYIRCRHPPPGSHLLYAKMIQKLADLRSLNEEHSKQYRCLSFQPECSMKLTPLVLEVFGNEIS
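Measured by FP: displacement of SRC2-3 coactivator peptide from VDR by library compounds, following a two-hour ambient incubation.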
* hit, by the source's call; ? = inconclusive; / = no result given; [ ] = another dose, or the depositor's remark. The list is not random: actives were taken first. Their share in the collection is about 6.9%. Calls follow the shape of the dose curve; as a rule, active = well fitted curve in the direction sought with a large enough effect; inconclusive = small, poorly fitted or top-dose-only effect, or another doubt; inactive = no such curve, though single readings can be large; an effect the other way counts as inactive or inconclusive. Potency is read from the fitted curve at half-maximal effect.

SMILES	JMJD2A Tudor inh	L3MBTL1 block	HP1b chromo inh	BAZ2B block	PLK1 PBD block	VDR inh
Cc1ccc(S(=O)(=O)NCCC(=O)N2CCN(C/C=C/c3ccccc3)CC2)cc1	-14%	0%	12%	-1%	0%	12%
O=C(O)c1ccc(Cl)c(S(=O)(=O)N(Cc2ccccc2)c2ccccc2)c1	-12%	/	-20%	1%	-9%	-23%
Cn1ccc2c(OCC(=O)NCc3ccccc3Cl)cccc2c1=O	6%	/	35%	-2%	/	6%
CN(C)c1ccc(NC(=O)c2ccc(Cn3cc([N+](=O)[O-])cn3)cc2)cc1	50µM*	/	45µM*	25µM*	6%	-3%
CCN(CC(=O)Nc1c(F)cccc1F)C(=O)Cn1c(=O)cnc2ccccc21	-13%	3%	23%	-6%	-9%	-1%
CC(C)(C)c1ccc(C(=O)N2[C@H](COCc3ccccc3)C=CS2(=O)=O)cc1	/	/	/	/	-20%	/
Cc1ccc(CNC(=O)c2cc(S(=O)(=O)N3CCCCCC3)cn2C)cc1	-12%	/	19%[57 µM]	4%	/	15%
OC(CNCC(c1ccc(Cl)cc1Cl)c1c[nH]c2ccccc12)c1ccccc1 (centres undefined)	35µM*	-8%	?	?	-3%	2%
O=C(O)c1ccccc1Nc1ccc([N+](=O)[O-])cc1C(=O)O	32µM*	/	-5%	?	0%	11%
COc1ccc(CN2CCC(C(=O)N3CCN(c4ccccc4F)CC3)CC2)cc1OC	0.89µM*	-19%	?	56µM*	5%	7%
COc1ccc2oc(=O)c(C(=O)N3CCN(C(=O)c4ccco4)CC3)cc2c1	79µM*	/	-7%	8%	30µM*	-13%
CC(C)C[C@@H]1NC(=O)[C@H](Cc2ccc(O)cc2)NC(=O)[C@H](CCC(N)=O)NC(=O)c2cc([N+](=O)[O-])cc(I)c2NCC[C@@H](C(N)=O)NC1=O	/	-2%	/	50µM*	/	/
Cc1cc(N(C)N)nc(NC(=O)NS(=O)(=O)c2ccccc2Cl)n1	28µM*	/	25%[57 µM]	28µM*	-11%	-6%
O=c1[nH]c(-c2ccccn2)nc(C(F)(F)F)c1Br	18µM*	?	1%	28µM*	-11%	-4%
CCc1ccc2oc(C(=O)N(Cc3ccc(N(C)C)cc3)Cc3ccco3)c(C)c2c1	18µM*	/	?	8.9µM*	/	4%
N#CCCn1cc(C(N)=O)c(-c2ccc3ccccc3c2)n1	?	-5%	-7%	10%	27µM*	-23%
COc1cc(NS(=O)(=O)c2ccc(NC(=S)Nc3ccccc3)cc2)nc(OC)n1	-6%	/	33%	-10%	-5%	10%
COc1ccccc1CNC(=O)CNC(=O)N1CC(=O)Nc2ccccc21	3%	/	33%	-13%	-5%	9%
O=C(Nc1nnc(C2CC2)o1)c1ccc(S(=O)(=O)N2CCCCC2)cc1	?	/	46%	56µM*	-3%	-10%
O=S1(=O)N=C(Oc2ccccc2Br)c2ccccc21	79µM*	/	/	/	/	/
CC(C)CN(C(=O)CSc1nnc2ccccn12)C1CCS(=O)(=O)C1 (centres undefined)	-22%	-7%	21%	-5%	-9%	13%
CCOc1ccc(C(=O)CCC(=O)N(CC)CC(=O)NCc2cccs2)cc1	-17%	-10%	5%	5%	-7%	-6%
Cc1ccc(S(=O)(=O)N2[C@@H](c3ccc(Cl)cc3)C(C(=O)O)=CC[C@H]2c2ccc(C(C)C)cc2)cc1	-18%	-7%	15%	79µM*	19µM*	-4%
O=C(Nc1cccc(C(F)(F)F)c1)Nc1nnc(N2CCCCCC2)s1	-10%	/	18%	-1%	/	-6%
CCN(CC)c1nn2c(=O)c(C(=O)NCCc3ccccc3C)cnc2s1	-9%	/	0%	-6%	/	16%
SMILES	JMJD2A Tudor inh	L3MBTL1 block	HP1b chromo inh	BAZ2B block	PLK1 PBD block	VDR inh
C#CCOCCOCCOCCNc1nc(N2CCN(C(=O)C([C@@H](C)CC)n3cc(C(N)CO)nn3)CC2)nc(N2CCN(C(=O)[C@H](CCC(=O)O)n3cc(C(N)[C@H](C)CC)nn3)CC2)n1 (some centres undefined)	/	/	/	35µM*	/	/
O=C(Cn1c(=O)c2cccn2c2ccc(F)cc21)Nc1cccc(F)c1	-20%	/	22%	-11%	/	3%
O=C(O)c1ccccc1OC1=NS(=O)(=O)c2ccccc21	79µM*	/	/	/	/	/
CSCC[C@H](NC(=O)[C@H](Cc1ccccc1)NC[C@@H](NC[C@@H](N)CS)C(C)C)C(=O)O	/	/	/	/	/	35µM*
Oc1cc(CNC2CCCCC2)c(O)cc1CNC1CCCCC1	22µM*	/	14µM*	/	5.3µM*	-15%
CCOC(=O)c1ccc(S(=O)(=O)N2CCN(CC(O)COc3ccc(C#N)cc3)CC2)cc1 (centres undefined)	20µM*	/	-30%	56µM*	-3%	15%
COC(=O)c1c(NC(=O)Cc2cccs2)sc2c1CCCC2	?	?	-3%	79µM*	-10%	1%
CC(=O)NCCNc1nc(-c2ccccc2CN(C)C)nc2ccccc12	/	/	/	/	/	-3%
COc1ccccc1NC(=O)c1ccc2ccccc2c1	62%	/	/	/	/	/
Cc1cc(/C=N/O)c(C)n1-c1cccc(Cl)c1	?	-20%	?	50µM*	-11%	-10%
N#C/C(=C\c1cc(O)c(O)c(O)c1)C(N)=O	3.5µM*	-88%	?	18%	-4%	-11%
O=c1c(C(c2ccc(Br)cc2)c2c(O)nc3n(c2=O)CCCS3)c(O)nc2n1CCCS2	-3%	-9%	45%	-6%	?	-15%
OCCCc1cn(-c2ccccc2)c2ccccc12	-22%	-3%	7%	-2%	0%	1%
C#CCOCCOCCOCCNc1nc(N2CCN(C(=O)[C@H]([C@@H](C)CC)n3cc([C@@H](N)CO)nn3)CC2)nc(N2CCN(C(=O)[C@H](CCCCN)n3cc([C@@H](N)CC(C)C)nn3)CC2)n1	50µM*	-20%	44%	79µM*	-15%	-19%
Cc1cccc(OCC(=O)Nc2ccc(N3CCCC3)cc2)c1C	?	-12%	-23%	/	-11%	13%
CCCC(=O)Nc1ccc(NC(=O)Cc2ccccc2)cn1	-9%	1%	38%	-1%	-7%	8%
